The whole screen tested about 48,000 compounds, of which about 13,000 (27%) showed an effect of 50% or more. The list shows a part of the results.
What follows are molecules tested on Wolbachia pipientis (assay: Anti-Wolbachia Cell-Based Screen). Conditions: 5 µM.
Type: functional
Set-up: scale not given: in the data most compounds retested in dose-response had high values

Row | Structure (SMILES) | Percent Effect [%]
1 | CC(=O)Nc1ccc(CN(C)Cc2snnc2C)cc1 | 104.3
2 | O=C(NCCNc1ncccn1)N1CCCC(C(F)(F)F)C1 (stereo not drawn) | -15.03
3 | COc1ccccc1N1CCC(CNCc2ccc(C#N)cc2)C1 (stereo not drawn) | 109.5
4 | COCCn1ccc2cc(NC(=O)N(C)C(C)CSC)ccc21 (stereo not drawn) | 13.09
5 | CC(C)Cn1nnnc1SC(C(=O)NCc1cccnc1)C(C)C (stereo not drawn) | 111.1
6 | CNS(=O)(=O)Cc1cccc(CNCc2ccsc2)c1 | -11.11
7 | O=C(c1nccc2ccccc12)N(Cc1ccco1)CC1CCCO1 (stereo not drawn) | 5.16
8 | CC(=O)N[C@H]1CCN(C(=O)c2cc(Cn3cnc4ccccc43)[nH]n2)C1 | -30.35
9 | Cc1cccc(C(=O)N2CCn3c(CN4CCN(C)CC4)cnc3C2)n1 | -13.05
10 | Cc1c(C)n(Cc2ccccn2)c2nc3c(c(N)c12)CCCC3 | 5.52
11 | Cc1ccc(-n2nnc(C(=O)NCCS(N)(=O)=O)c2C2CC2)cc1 | 2.856
12 | CC(=O)NCC1CN(c2ccc3c(Cl)ccnc3c2F)CCO1 (stereo not drawn) | -19.58
13 | Cn1cnnc1C1CCCN(C(=O)NCc2ccccc2)C1 (stereo not drawn) | -1.027
14 | CC(C)CC(c1nc(-c2cnn(C)c2)no1)N1CCCCC1=O (stereo not drawn) | 17.74
15 | c1ccc2cc(OCCN3CCn4c(nnc4C4CC4)C3)ccc2c1 | 2.138
16 | CO[C@@H]1CCN(c2ncccn2)[C@H]1Cc1ccccc1 | -5.923
17 | c1ccc2oc(CN3CCCCC3Cn3cncn3)nc2c1 (stereo not drawn) | 109.3
18 | Cc1nc(CN2C(=O)CCC23CCN(Cc2ccoc2)CC3)cs1.O=C(O)C(F)(F)F.O=C(O)C(F)(F)F | 99.35
19 | CC1CCCN(C(=O)CNC(=O)c2ccoc2)C1 (stereo not drawn) | 104.6
20 | COc1ccc(CNC(=O)Nc2ccc(=O)n(C)c2)cc1 | -2.437
21 | CC(C)c1nn(C)c(N(C)C)c1CNCC(O)c1ccccc1 (stereo not drawn) | 92.25
22 | Fc1ccc(OCc2noc(CN3CCc4cncnc4C3)n2)cc1 | -13.93
23 | O=C(O)C(F)(F)F.O=C([C@H]1COC[C@H]2CN(C3CCCC3)C[C@H]21)N1CCCO1 | 3.277
24 | Cc1ccc(C)c(-n2ncc(NC(=O)NC3(C)CCOC3)c2C)c1 (stereo not drawn) | 6.274
25 | Cc1cnc(N2CCC3(CC2)CC3CN(C)Cc2cccnc2)nc1.O=C(O)C(F)(F)F.O=C(O)C(F)(F)F (stereo not drawn) | 2.289
26 | O=C(NC1CC1)N1CC[C@H](OCC2CC2)[C@@H]1Cc1cccnc1.O=C(O)C(F)(F)F | -2.258

Row | Structure (SMILES) | Percent Effect [%]
27 | Cc1csc(C(=O)N2CC[C@H](Oc3cccnc3C)[C@@H](O)CC2)c1 | 110.7
28 | CCS(=O)(=O)N1CCC(Nc2ccc(C#N)cc2F)CC1 | 19.57
29 | CC(c1cccc(Cl)c1)N1CCN(S(C)(=O)=O)CC1 (stereo not drawn) | 0.53
30 | O=C(c1cc(-n2cccn2)ccc1Cl)N1CCC(N2CCCC2=O)CC1 | 95.9
31 | CO[C@@H]1CN(c2ccccc2)S(=O)(=O)[C@@]12CCN(CC1CC1)C2 | 88.1
32 | CC(C)c1nc(S(=O)(=O)Nc2ccnn2C2CCCC2)c[nH]1 | -16.48
33 | CN(Cc1cc(C[C@@H]2C[C@H](N)C2(C)C)no1)c1ccccc1 | 4.71
34 | COc1ccc(Cl)cc1C(=O)N1CCOC2(CNCCOC2)C1 (stereo not drawn) | -14.44
35 | O=C(Cc1ccc(Cl)cc1)N1CCC(O)(C(F)(F)F)C1 (stereo not drawn) | -18.33
36 | CCn1ncc2c1CN(C(=O)c1ccc3c(c1)OCO3)CC2COC (stereo not drawn) | 10.24
37 | COCC1COCCC12CCN(CCc1ccccc1)CC2.O=C(O)C(F)(F)F (stereo not drawn) | 7.834
38 | Cc1cn(CCn2ccnc2-c2sccc2C)nn1 | -12.56
39 | O=C(Cc1cccs1)NCC(=O)Nc1cn[nH]c1 | -3.119
40 | CCn1ncc(CNC(=O)c2cn(CCC3CCCCN3)nn2)c1C (stereo not drawn) | 3.216
41 | COCCS(=O)(=O)Nc1cc(Cl)ccn1 | 7.348
42 | CCc1ccc(O)c(C(=O)NC2CCN(C(=O)OC)CC2)c1 | 2.941
43 | N[C@H]1CN(C(=O)c2ccc3[nH]c(=O)c(=O)[nH]c3c2)C[C@@H]1c1ccccc1 | 97.68
44 | O=C1CN(CCCNC(=O)Nc2cccc(Cl)c2F)CCN1 | 1.597
45 | CN(C)C(=O)c1cncnc1-c1ccc(CNC(=O)C2CC2)cc1 | 73.6
46 | c1ncn(CC2CCCN2Cc2cn3ccsc3n2)n1 (stereo not drawn) | -12.38
47 | Cc1ccc(NCCNC(=O)C2Cc3cc(C)c(C)cc3O2)nn1 (stereo not drawn) | -19.52
48 | CCC(C)(NCc1cccc(NC(C)=O)c1)c1nc(C)cs1 (stereo not drawn) | -6.571
49 | COc1cccnc1NC(=O)c1ccc(COCC(F)(F)F)cc1 | 77.14
50 | COCCN(C)C(C(=O)O)c1cc(Cl)ccc1OC (stereo not drawn) | -4.575
51 | Cc1nocc1C(=O)N1CCc2c(CN(C)C)nn(C)c2C1 | 93.65
52 | CCN(CC)C(=O)c1nnn(-c2ccc(C)cc2)c1C1CC1 | -3.028

Row | Structure (SMILES) | Percent Effect [%]
53 | CCc1ccc(CNC(=O)CCc2nnc(-c3ccc(C)s3)o2)nc1 | 18.56
54 | CC(C)=CCN1CC2(CCN(Cc3ncc[nH]3)CC2)CC1=O | -7.691
55 | CCCc1cc(=O)[nH]c2nnc(SCC(=O)OCC)n12 | 11
56 | COc1ccc(C(C(=O)O)N(C)Cc2c(C)nn(C)c2C)c(C)c1 (stereo not drawn) | 108.6
57 | CC(C)CN1CCNC(=O)C12CCN(S(=O)(=O)c1ccc(F)cc1)CC2 | -14.33
58 | Cc1cc(Cl)ccc1C(=O)N1C[C@H](C2CC2)[C@@H](N)C1 | -41.17
59 | CS(=O)(=O)N1CCc2[nH]nc(Cc3cccs3)c2C1 | 98.95
60 | Cc1cccc(-c2noc([C@@H]3Cc4nc[nH]c4CN3)n2)c1 | -0.5604
61 | O=C(Nc1ccccc1)C1CN(CC2CC2)CC12CCOCC2.O=C(O)C(F)(F)F (stereo not drawn) | -9.303
62 | O=C(C1CC=CC1)N1CC[C@H]2[C@@H]1CCC(=O)N2c1ccccc1 | -0.4954
63 | CCN(CC)C(=O)c1c(Br)cnn1CC | 113.9
64 | CC1CCN(S(=O)(=O)c2cccn(CC(=O)N3CCOCC3)c2=O)CC1 | 5.887
65 | CCOC(=O)N1CCN(C(=O)Cc2c(C)nc(C)[nH]c2=O)CC1 | -14.69
66 | Cc1nc(C)n(CC2CCCN2CCCc2ccccc2)n1 (stereo not drawn) | -4.599
67 | O=C(c1ccc2[nH]cnc2c1)N1CCC(Oc2cccnc2)CC1 | -0.01073
68 | CCCSCC(=O)Nc1ncn(CC(=O)NCc2ccccc2)n1 | 0.11
69 | CCc1nnc(CN(C)c2nccc(CCC(F)(F)F)n2)o1 | -5.519
70 | Cc1nc(C)c(C(=O)N(C)Cc2cnn(C)c2)s1 | -4.031
71 | CSc1nccn1-c1ccc(C(=O)NCC2CC2)cc1 | 114.7
72 | O=C(NC1CCCN(c2ccccc2Cl)C1)c1c[nH]nn1 (stereo not drawn) | 87
73 | O=S1(=O)COCCN1CCOc1ccccc1 | -11.75
74 | Cn1c(=O)n(C)c2nc(Cl)c(CC(=O)c3ccccc3)n2c1=O | 119.1
75 | COCCC(=O)N1CCC2(CC1)CC(c1ccccc1)CN(C1CC1)C2 (stereo not drawn) | -1.605
76 | CCC(C)(CC(=O)OC)NC(=O)c1cccc(F)c1F (stereo not drawn) | 0.5787
77 | O=C(O)C(F)(F)F.O=C(c1n[nH]c2c1CCN(Cc1nccs1)C2)N1CCCC1 | 1.297
78 | COCC(C)N(C)C(=O)c1nc(S(C)(=O)=O)n2ccccc12 (stereo not drawn) | -2.923

Row | Structure (SMILES) | Percent Effect [%]
79 | CC(=O)N(Cc1ncc(C)o1)C1CCN(Cc2cccc(C#N)c2)C1 (stereo not drawn) | -1.585
80 | COc1cccc(-n2cc(CN(C)C(=O)c3cc[nH]n3)cn2)c1 | -0.6043
81 | Cc1ccc(CN(C)C)cc1NC(=O)C1CC=CC1 | -13.67
82 | Cl.Cn1nc(C2CCCN(Cc3cc(F)cc(F)c3)C2)c2nccnc21 (stereo not drawn) | 114.5
83 | CNC(=O)N1CC[C@@H]2CN(Cc3cccc(Cl)c3)S(=O)(=O)[C@@H]2CC1 | -6.007
84 | Cc1cccc(CN(Cc2ccccn2)Cc2ncc(C(C)(C)C)o2)c1 | -46.43
85 | CCN(CCc1nccs1)C(=O)c1ccco1 | -4.795
86 | CN(C(=O)OC(C)(C)C)C1CCN(C(=O)c2ccc(Cl)o2)C1 (stereo not drawn) | -6.554
87 | CC(C)Cc1cc(CNC(=O)c2cccc3c2OCC3)no1 | -12.78
88 | Cc1nc(CN2CCCC(N(C)Cc3nnsc3Cl)C2)no1 (stereo not drawn) | -2.376
89 | Cc1cccc(N(CC(=O)N2CCCCC2)Cc2nc(=O)[nH][nH]2)c1 | -2.957
90 | COCCOCc1cccc(NC(=O)N2CCCC2c2ccncc2)c1 (stereo not drawn) | 1.869
91 | COCC1CN(Cc2ccsc2)Cc2nn(C)cc21.O=C(O)C(F)(F)F (stereo not drawn) | 2.999
92 | COc1ccccc1CN1CCCC(Cc2nccnc2N)C1 (stereo not drawn) | 104.1
93 | CCCN(C(=O)c1ccncc1)c1nc2c(s1)CCc1c-2cnn1C | 62.27
94 | CCOC(=O)c1coc(N2CCN(Cc3cccc(OC)c3)C(=O)C2)n1 | -20.43
95 | O=C(O)C(c1ccc2[nH]ccc2c1)N1CCOCC1 (stereo not drawn) | 14
96 | CN(Cc1ccccc1O)C(=O)NC1CCCN(c2ncccn2)C1 (stereo not drawn) | -16.23
97 | O=C(Cn1cccn1)NCC1CCCN(Cc2ccccc2)C1 (stereo not drawn) | 8.029
98 | Clc1cc(N2CCN(C3CCOCC3)CC2)nc2[nH]ccc12 | 109.8
99 | Cc1nc[nH]c1CNC1CC(=O)N(CCc2cccc(Cl)c2)C1 (stereo not drawn) | 94.18
100 | Cc1cc(N2CCC(n3cc(CCCO)nn3)CC2)ccn1 | 1.957
101 | Cn1ncc2c(NCCCOc3cccnc3)nc(C3CCCC3)nc21 | 15.74
102 | CCN1CCCCC1C(=O)N1CCc2onc(-c3ccc(Cl)cc3)c2C1 (stereo not drawn) | 6.805
103 | CN(CCO)C[C@@H]1CN(C(=O)Cc2ccc3ccccc3c2)C[C@@H]1CO | -10.71

— ChEMBL document CHEMBL3988442, “University of Dundee, Small-Polar-MMV Screening Library” (2021)
